Values without a mark were called inactive. Inconclusive results are not listed. Entries that show only a call come without a potency. Calls of active or inactive are those of the source. Unless noted, the call rests on the fitted dose curve.
Legend:
[1] = target: Cytochrome P450 1A2 (Homo sapiens) (UniProt P05177); assay: p450-cyp1a2 (AID 410); further: potency means the concentration at half of the fitted maximal effect
Method in brief: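 Human CYP1A2 (20nM) demethylated Luciferin-ME at its Km (100uM) in 100mM KPO4. After 10 min compound preincubation, NADPH regeneration ran the reaction 60 min at room temperature. Luciferin was read by luminescence, normalized to 57 uM furafylline.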

[2] = target: Glucocorticoid receptor (Homo sapiens) (UniProt P04150); assay: GR-EFC Redistribution (AID 451); details: CHO-K1 GR-EFC translocation, beta-gal luminescence, 2 h; further: potency means the concentration at half of the fitted maximal effect
Method in brief: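 CHO-K1 cells stably expressing nuclear-localized β-gal enzyme acceptor and GR fused C-terminally to the enzyme donor fragment; ligand-driven nuclear translocation restores β-gal by complementation. Compounds titrated up to 46 uM final, 2 h at 37 °C; luminescence read.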

[3] = target: Mitogen-activated protein kinase 10 (Mus musculus) (UniProt Q61831); assay: JNK3 AlphaScreen Assay (AID 530; active means well fitted curve in either direction with a large enough effect, not every such curve was filed as active;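 further: kinase came from lysate of stimulated human HepG2 cells; signal reports phosphorylation of biotinylated GST-cJun 1-79 at Ser73 with 10 µM ATP; series mostly up to about 57 µM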)
Method in brief: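 JNK3 came from HepG2 lysates pre-activated with IL-1beta and TNF-alpha and phosphorylated biotinylated GST-cJun (1-79) at 10 uM ATP, pH 7.6, room temperature. Compounds were titrated. AlphaScreen signal used anti-phospho-cJun (Ser73) antibody.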

[4] = target: 3',5'-cyclic-AMP phosphodiesterase 4B (Homo sapiens) (UniProt Q07343); assay: qHTS Assay for Inhibitors of PDE-IV (AID 607; active means well fitted activation curve with a large enough effect in the main read-out, with a control signal flat, not every such curve was filed as active)
Method in brief: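 ACTOne HEK293 cells carry a modified cAMP-gated CNG channel and express endogenous PDE4; plated 1000 cells/well, compounds up to 22.9 uM final. Membrane-potential dye fluorescence (ex 535/em 590) was read; parental cells received 10 uM forskolin + 100 uM RO 20-1724.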

[5] = target: Cytochrome P450 2C9 (Homo sapiens) (UniProt P11712); assay: qHTS Assay for Inhibitors and Substrates of Cytochrome P450 2C9 (AID 883; active means well fitted curve in the direction sought with a large enough effect; an effect the other way counts as inactive or inconclusive; further: nearly all actives have a fitted effect of over 60% in size; further: potency means the concentration at half of the fitted maximal effect)
Method in brief: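 CYP2C9 deoxyluciferin hydroxylation, 37C, 60 min with NADPH regeneration; 10nM enzyme, 100uM Luciferin-H (KM). Glo detection reagent stopped reaction; luminescence normalized to sulphaphenazole (57uM) full inhibition.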

[6] = target: Cytochrome P450 2D6 (Homo sapiens) (UniProt P10635); assay: qHTS Assay for Inhibitors and Substrates of Cytochrome P450 2D6 (AID 891; active means well fitted curve in the direction sought with a large enough effect; an effect the other way counts as inactive or inconclusive; further: nearly all actives have a fitted effect of over 60% in size; further: potency means the concentration at half of the fitted maximal effect)
Method in brief: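 Human CYP2D6 (5 nM) with 30 uM Luciferin-ME EGE (at Km) in 100 mM KPO4, compound preincubated 10 min, then NADPH regeneration system for 60 min at room temperature. Luciferin read by luminescence; normalized to 1.43 uM quinidine.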

[7] = target: Cytochrome P450 2C19 (Homo sapiens) (UniProt P33261); assay: qHTS Assay for Inhibitors and Substrates of Cytochrome P450 2C19 (AID 899; active means well fitted curve in the direction sought with a large enough effect; an effect the other way counts as inactive or inconclusive; further: nearly all actives have a fitted effect of over 60% in size; further: potency means the concentration at half of the fitted maximal effect)
Method in brief: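 In 50mM KPO4, the reaction held 5nM enzyme and KM-level (10uM) Luciferin-H EGE; it ran 60 min at 37C after NADPH regeneration and a 10 min compound preincubation. Luminescence values were scaled to 57uM ketoconazole as complete inhibition.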

[8] = target: Cytochrome P450 3A4 (Homo sapiens) (UniProt P08684); assay: qHTS Assay for Activators of Cytochrome P450 3A4 (AID 885; active means well fitted curve in the direction sought with a large enough effect; an effect the other way counts as inactive or inconclusive; further: nearly all actives have a fitted effect of over 65% in size)
Method in brief: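 20nM CYP3A4 + 25uM Luciferin-PPXE (=KM), 200mM KPO4; cpd 10 min RT; NADPH regen, 60 min RT; stop w/ detection buffer, 20 min; luminescence. Normalized to 57 uM ketoconazole.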

[9] = target: Glucocorticoid receptor (Homo sapiens) (UniProt P04150); assay: GR-GFP Redistribution (AID 450;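 active means compounds whose dose series gives a full or clear partial fitted curve of increased nuclear translocation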; further: potency means the concentration at half of the fitted maximal effect); details: U2OS GR-GFP nuclear translocation, laser cytometry, 2 h
[10] = target: Cytochrome P450 3A4 (Homo sapiens) (UniProt P08684); assay: qHTS Assay for Inhibitors and Substrates of Cytochrome P450 3A4 (AID 884; active means well fitted curve in the direction sought with a large enough effect; an effect the other way counts as inactive or inconclusive; further: potency means the concentration at half of the fitted maximal effect; nearly all actives have a fitted effect of over 50% in size)
Method in brief: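 20 nM human CYP3A4 with 25 uM Luciferin-PPXE (at KM) in 200 mM KPO4, preincubated 10 min with compound; NADPH regeneration started a 60 min RT reaction. Luciferin detected by luminescence, normalized to 57 uM ketoconazole as full inhibition.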

Chain of Cytochrome P450 2C19 (Homo sapiens) (P33261 whole entry, looked up): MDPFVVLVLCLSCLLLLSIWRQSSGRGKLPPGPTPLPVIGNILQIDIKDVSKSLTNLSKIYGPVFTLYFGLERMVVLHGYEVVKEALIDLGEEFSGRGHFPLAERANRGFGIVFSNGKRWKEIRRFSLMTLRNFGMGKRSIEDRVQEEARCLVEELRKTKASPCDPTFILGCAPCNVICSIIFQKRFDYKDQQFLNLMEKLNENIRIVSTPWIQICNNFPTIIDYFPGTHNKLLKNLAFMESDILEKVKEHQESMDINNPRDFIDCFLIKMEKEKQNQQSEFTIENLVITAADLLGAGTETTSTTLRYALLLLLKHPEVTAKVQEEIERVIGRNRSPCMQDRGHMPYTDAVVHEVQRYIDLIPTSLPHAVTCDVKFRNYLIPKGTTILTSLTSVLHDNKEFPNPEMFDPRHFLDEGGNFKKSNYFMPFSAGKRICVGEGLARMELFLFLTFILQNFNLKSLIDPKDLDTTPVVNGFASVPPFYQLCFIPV
Chain of Glucocorticoid receptor (Homo sapiens) (P04150 whole entry, looked up, the tested form may be a part): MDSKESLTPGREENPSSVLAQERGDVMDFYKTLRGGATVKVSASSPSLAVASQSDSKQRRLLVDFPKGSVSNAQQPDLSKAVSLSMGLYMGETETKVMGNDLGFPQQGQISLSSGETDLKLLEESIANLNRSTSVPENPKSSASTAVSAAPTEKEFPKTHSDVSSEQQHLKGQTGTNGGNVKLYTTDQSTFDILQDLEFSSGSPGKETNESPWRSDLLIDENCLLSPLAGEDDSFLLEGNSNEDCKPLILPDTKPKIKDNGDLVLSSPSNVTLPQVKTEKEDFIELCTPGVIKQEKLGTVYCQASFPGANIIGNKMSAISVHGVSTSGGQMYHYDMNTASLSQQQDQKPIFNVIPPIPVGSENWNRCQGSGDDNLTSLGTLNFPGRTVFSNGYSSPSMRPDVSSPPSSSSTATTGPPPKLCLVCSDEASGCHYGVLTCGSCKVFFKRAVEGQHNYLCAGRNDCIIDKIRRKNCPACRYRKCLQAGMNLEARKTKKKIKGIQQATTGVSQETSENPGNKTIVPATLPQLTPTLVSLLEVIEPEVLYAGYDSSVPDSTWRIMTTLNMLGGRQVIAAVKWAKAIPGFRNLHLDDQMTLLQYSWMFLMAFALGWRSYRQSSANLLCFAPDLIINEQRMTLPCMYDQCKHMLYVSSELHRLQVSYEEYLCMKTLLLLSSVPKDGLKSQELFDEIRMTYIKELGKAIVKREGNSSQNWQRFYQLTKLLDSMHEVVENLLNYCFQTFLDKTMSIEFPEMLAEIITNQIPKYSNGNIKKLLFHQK
Chain of Cytochrome P450 1A2 (Homo sapiens) (P05177 whole entry, looked up): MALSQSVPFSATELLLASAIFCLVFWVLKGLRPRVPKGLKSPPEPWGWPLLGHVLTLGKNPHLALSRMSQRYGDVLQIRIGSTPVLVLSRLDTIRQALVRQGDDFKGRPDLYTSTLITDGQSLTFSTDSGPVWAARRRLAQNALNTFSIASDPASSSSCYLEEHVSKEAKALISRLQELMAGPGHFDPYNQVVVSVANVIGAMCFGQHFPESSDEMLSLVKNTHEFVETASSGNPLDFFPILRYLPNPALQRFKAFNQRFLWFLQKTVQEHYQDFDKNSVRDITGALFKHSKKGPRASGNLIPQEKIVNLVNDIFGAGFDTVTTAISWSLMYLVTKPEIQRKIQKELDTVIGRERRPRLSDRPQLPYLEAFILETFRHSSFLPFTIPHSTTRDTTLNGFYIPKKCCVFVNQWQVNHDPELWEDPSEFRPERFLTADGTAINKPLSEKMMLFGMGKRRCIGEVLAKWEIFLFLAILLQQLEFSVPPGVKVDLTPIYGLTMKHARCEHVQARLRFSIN
Chain of Cytochrome P450 2C9 (Homo sapiens) (P11712 whole entry, looked up): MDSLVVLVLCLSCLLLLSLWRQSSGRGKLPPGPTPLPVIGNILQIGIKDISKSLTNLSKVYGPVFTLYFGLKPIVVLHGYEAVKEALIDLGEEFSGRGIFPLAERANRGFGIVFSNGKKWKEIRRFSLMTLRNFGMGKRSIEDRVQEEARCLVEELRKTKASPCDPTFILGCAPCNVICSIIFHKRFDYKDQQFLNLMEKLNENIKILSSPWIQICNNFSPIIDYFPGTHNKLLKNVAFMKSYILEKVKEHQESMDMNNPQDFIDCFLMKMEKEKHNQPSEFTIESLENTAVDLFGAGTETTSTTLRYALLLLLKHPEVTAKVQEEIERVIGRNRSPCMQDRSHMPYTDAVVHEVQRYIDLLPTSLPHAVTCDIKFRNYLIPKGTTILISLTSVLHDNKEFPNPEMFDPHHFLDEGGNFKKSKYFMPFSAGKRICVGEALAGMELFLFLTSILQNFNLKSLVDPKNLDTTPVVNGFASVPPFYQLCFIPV
Chain of Cytochrome P450 2D6 (Homo sapiens) (P10635 whole entry, looked up): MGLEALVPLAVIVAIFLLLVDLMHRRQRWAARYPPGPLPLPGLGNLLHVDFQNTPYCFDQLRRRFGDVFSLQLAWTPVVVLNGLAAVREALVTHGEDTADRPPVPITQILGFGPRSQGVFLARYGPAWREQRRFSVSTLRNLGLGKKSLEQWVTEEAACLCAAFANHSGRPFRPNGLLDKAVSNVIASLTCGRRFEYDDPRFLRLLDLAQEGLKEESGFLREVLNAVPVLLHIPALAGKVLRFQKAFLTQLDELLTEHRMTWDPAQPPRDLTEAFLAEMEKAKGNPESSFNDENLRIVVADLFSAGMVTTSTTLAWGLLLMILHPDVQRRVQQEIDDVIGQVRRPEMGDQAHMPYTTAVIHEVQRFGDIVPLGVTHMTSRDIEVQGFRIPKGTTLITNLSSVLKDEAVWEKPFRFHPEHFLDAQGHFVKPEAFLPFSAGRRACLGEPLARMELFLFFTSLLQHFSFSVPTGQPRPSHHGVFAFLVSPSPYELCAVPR
Chain of 3',5'-cyclic-AMP phosphodiesterase 4B (Homo sapiens) (Q07343 whole entry, looked up): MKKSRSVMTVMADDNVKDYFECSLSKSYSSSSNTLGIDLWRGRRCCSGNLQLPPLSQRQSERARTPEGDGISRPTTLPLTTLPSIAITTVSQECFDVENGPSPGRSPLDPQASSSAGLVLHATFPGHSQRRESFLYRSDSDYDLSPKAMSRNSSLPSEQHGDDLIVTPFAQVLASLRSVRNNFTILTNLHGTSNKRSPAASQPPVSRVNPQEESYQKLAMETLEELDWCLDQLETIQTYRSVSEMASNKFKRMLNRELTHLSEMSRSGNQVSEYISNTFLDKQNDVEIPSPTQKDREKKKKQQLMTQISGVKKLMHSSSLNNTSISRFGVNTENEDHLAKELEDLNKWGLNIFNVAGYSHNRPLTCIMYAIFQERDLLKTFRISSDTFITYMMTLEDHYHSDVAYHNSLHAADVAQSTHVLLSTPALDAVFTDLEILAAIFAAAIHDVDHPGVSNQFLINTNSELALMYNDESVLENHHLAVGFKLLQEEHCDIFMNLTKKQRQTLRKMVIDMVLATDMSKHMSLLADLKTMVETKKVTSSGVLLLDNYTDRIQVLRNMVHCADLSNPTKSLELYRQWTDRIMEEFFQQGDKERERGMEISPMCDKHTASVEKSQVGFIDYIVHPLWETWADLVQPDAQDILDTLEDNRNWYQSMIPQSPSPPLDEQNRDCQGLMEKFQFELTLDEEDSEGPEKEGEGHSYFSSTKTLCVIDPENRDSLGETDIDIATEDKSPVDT
Chain of Cytochrome P450 3A4 (Homo sapiens) (P08684 whole entry, looked up): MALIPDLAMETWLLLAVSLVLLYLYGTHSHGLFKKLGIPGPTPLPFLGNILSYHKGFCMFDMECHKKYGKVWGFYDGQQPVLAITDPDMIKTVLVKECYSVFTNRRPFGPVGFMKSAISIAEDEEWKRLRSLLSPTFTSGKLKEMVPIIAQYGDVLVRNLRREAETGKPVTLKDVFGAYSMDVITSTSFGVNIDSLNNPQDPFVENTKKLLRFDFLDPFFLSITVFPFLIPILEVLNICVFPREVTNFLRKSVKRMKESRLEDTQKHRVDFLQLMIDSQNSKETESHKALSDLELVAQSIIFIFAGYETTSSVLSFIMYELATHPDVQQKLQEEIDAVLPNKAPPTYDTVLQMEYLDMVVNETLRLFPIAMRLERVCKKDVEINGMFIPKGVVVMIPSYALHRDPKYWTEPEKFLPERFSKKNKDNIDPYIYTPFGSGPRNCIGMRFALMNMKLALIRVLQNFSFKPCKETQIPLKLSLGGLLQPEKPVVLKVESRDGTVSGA

Structure (SMILES)	Potency [1]	Potency [2] [µM]	outcome [3]	outcome [4]	Potency [5]	Potency [6]	Potency [7]	Potency [8]	Potency [9] [µM]	Potency [10]
CC(=O)N1C[C@@H]2C[C@H](C1)c1cccc(=O)n1C2	inactive	> 46	inactive	inactive	inactive	inactive	inactive	–	–	–
CC(C)[C@@]1(NC(=O)[C@@H]2C[C@H]3c4cccc5[nH]cc(c45)C[C@@H]3N(C)C2)O[C@@]2(O)[C@H]3CCCN3C(=O)[C@@H](Cc3ccccc3)N2C1=O	inactive	> 46	inactive	inactive	1.26 µM (active)	–	3.16 µM (active)	–	–	–
CCCc1cc2c(n1CCO)C(C)C1CN(C(=O)c3ccccc3)C(C)(C(=O)OC)C21 (stereo not drawn)	inactive	–	inactive	inactive	–	–	–	inactive	–	–
CC(C)[C@]1(NC(=O)[C@H]2C=C3c4cccc5[nH]cc(c45)C[C@H]3N(C)C2)O[C@@]2(O)[C@H]3CCCN3C(=O)[C@H](Cc3ccccc3)N2C1=O	31.6 µM (active)	> 46	–	–	–	inactive	2 µM (active)	–	> 46	–
CC(C)(C)[C@@]1(O)C[C@@H]2OC(=O)C[C@@]23C(=O)O[C@H]2OC(=O)[C@@H](O)[C@]231	inactive	> 46	inactive	inactive	inactive	inactive	inactive	–	–	–
CC(C)C[C@H]1C(=O)N2CCC[C@@H]2[C@]2(O)O[C@](NC(=O)[C@H]3C=C4c5cccc6[nH]cc(c56)C[C@H]4N(C)C3)(C(C)C)C(=O)N12	31.6 µM (active)	> 46	–	inactive	–	inactive	–	–	> 46	–
CCN1C[C@@]2(COC(=O)c3ccccc3N3C(=O)C[C@H](C)C3=O)CC[C@H](OC)[C@@]34[C@@H]5CC6[C@@H](OC)C[C@@](O)([C@H]5[C@H]6OC)C(O)([C@@H]13)[C@@H](OC)[C@H]24	inactive	> 46	–	inactive	inactive	inactive	inactive	–	> 46	–
CCCCCC[C@H]1C(=O)O[C@@H](C)[C@H](NC(=O)c2cccc(NC=O)c2O)C(=O)O[C@@H](C)[C@@H]1OC(=O)CC(C)C	inactive	> 46	inactive	–	–	inactive	inactive	–	> 46	–
C[C@H]1CCCC=CC2C[C@H](O)C[C@@H]2[C@H](O)/C=C\C(=O)O1 (stereo partly drawn)	15.8 µM (active)	> 46	inactive	inactive	–	–	–	inactive	–	–
COC(=O)[C@@]1(Cc2ccc(F)cc2)[C@H]2c3cc(C(=O)N(C)C)[nH]c3C[C@H]2CN1C(=O)c1ccccc1	20 µM (active)	–	inactive	inactive	–	–	–	inactive	–	0.631 µM (active)
O=C(O)[C@@H]1C[C@H]1[C@@H](NP(=O)(c1ccccc1)c1ccccc1)c1ccccc1	inactive	–	inactive	inactive	–	–	–	–	–	–
COC(=O)C1(C)C=C2C(=C(C)C(=O)C2C)CN1 (stereo not drawn)	31.6 µM (active)	–	inactive	inactive	–	–	–	–	–	–
O=c1cccc2n1C[C@@H]1C[C@H]2CN2CCCC[C@H]12	1.26 µM (active)	> 46	–	inactive	inactive	–	–	–	> 46	–
CCN(CC)c1ncnc2c1ncn2[C@@H]1O[C@@H](COP(=O)(O)OP(=O)(O)C(Br)(Br)P(=O)(O)O)[C@H](O)[C@H]1O	39.8 µM (active)	> 46	–	inactive	–	0.631 µM (active)	–	–	> 46	–
